Sampled rows, rich in hits. Any-hit rate of the full collection: about 12%.
G9a block = qHTS Assay for Inhibitors of Histone Lysine Methyltransferase G9a | AID 504332, 2011 | actives 8.8% (n = 350,000) | G9a H3K9 monomethylation, AlphaScreen, 2 h | Potency, µM (top dose mostly 102 µM), for the others: top-dose activity, negative = inhibition, usual class: inhibitors; note: potency is the fitted concentration of half-maximal effect; % is set by controls: 0 for no effect and ±100 for the full control effect; nearly all actives have a fitted effect of over 75% in size
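Readings reflect AlphaScreen signal from monomethyl-H3K9 antibody detection. HMT at 20 nM; substrate b-H3K9 500 nM; cofactor SAM 20 uM; 2 h RT reaction; compounds tested as titrations in qHTS with 15 min preincubation.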
BAZ2B block = qHTS Assay for Inhibitors of BAZ2B | Bromodomain adjacent to zinc finger domain protein 2B (Homo sapiens), Q9UIF8 | AlphaScreen BAZ2B-H3K14Ac peptide displacement | Potency, µM (titrated, usually from 114 µM), for the others: at the top dose activity change, negative = inhibition, most hits filed as inhibitors | actives 4.4% (n = 360,000) | AID 504333, 2011; note: potency is the fitted concentration of half-maximal effect; % is set by controls: 0 for no effect and ±100 for the full control effect; nearly all actives have a fitted effect of over 60% in size
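AlphaScreen displacement of biotin-H3(5-23)K14Ac peptide (50 nM final) from BAZ2B (50 nM final) in PBS pH 7.4, 0.01% Tween-20; complex preformed 30 min RT, then compounds (top 110 uM) 30 min RT, beads 20 min dark.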
HP1b binding inh = HTS for Inhibitors of HP1-beta Chromodomain Interactions with Methylated Histone Tails | Chromobox protein homolog 1 (Homo sapiens), P83916 | AlphaScreen HP1-beta / biotin-H3K9me3 peptide binding | Potency, µM (doses to about 114 µM), for inactives: at the top dose activity change, negative = inhibition, usual class: inhibitors | actives 0.56% (n = 390,000) | AID 540317, 2011; note: potency is the fitted concentration of half-maximal effect; nearly all actives have a fitted effect of over 70% in size
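Compound inhibition of the preformed complex between 50 nM HP1-beta and 50 nM biotinylated H3K9me3 peptide was read by AlphaScreen. Buffer was PBS pH 7.4 with 0.01% Tween-20. Incubations ran 30 min at room temperature, with 10 ug/mL donor/acceptor beads.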
JMJD2A Tudor inh = qHTS Assay for Inhibitors of JMJD2A-Tudor Domain. Lysine-specific demethylase 4A (Homo sapiens), O75164. AlphaScreen JMJD2A-Tudor / H3K4me3 peptide binding. Potency, µM (doses to about 114 µM), for inactives: top-dose activity change, negative = inhibition, most hits filed as inhibitors. actives 4.4% (n = 390,000). AID 504339, 2011; note: potency is the fitted concentration of half-maximal effect; % is set by controls: 0 for no effect and ±100 for the full control effect; nearly all actives have a fitted effect of over 50% in size
PLK1 PBD block = qHTS for Inhibitors of PLK1-PDB (polo-like kinase 1 - polo-box domain): Primary Screen; Plk1 PBD binding of FITC phosphopeptide, fluorescence polarization; Potency, µM, for inactives: max response, negative = inhibition, hits mostly inhibitors; actives 2.8% (n = 360,000); note: potency is the fitted concentration of half-maximal effect; series mostly up to about 57 µM; % is set by controls: 0 for no effect and ±100 for the full control effect; nearly all actives have a fitted effect of over 65% in size
PI5P4Ka inh = qHTS for Inhibitors of phosphatidylinositol 5-phosphate 4-kinase (PI5P4K) | Phosphatidylinositol 5-phosphate 4-kinase type-2 alpha (Homo sapiens), P48426 | PI5P4Kalpha enzyme, ADP-Glo luminescence, 60 min; hits give low values | max response, % | actives 1.2% (n = 330,000); active = max response of -50% or lower; inconclusive = between -30% and -50%; inactive = -30% or higher; note: value at the top dose of about 77 µM; % is set by controls: 0 for no effect and ±100 for the full control effect
Target sequence (P48426 whole entry, looked up): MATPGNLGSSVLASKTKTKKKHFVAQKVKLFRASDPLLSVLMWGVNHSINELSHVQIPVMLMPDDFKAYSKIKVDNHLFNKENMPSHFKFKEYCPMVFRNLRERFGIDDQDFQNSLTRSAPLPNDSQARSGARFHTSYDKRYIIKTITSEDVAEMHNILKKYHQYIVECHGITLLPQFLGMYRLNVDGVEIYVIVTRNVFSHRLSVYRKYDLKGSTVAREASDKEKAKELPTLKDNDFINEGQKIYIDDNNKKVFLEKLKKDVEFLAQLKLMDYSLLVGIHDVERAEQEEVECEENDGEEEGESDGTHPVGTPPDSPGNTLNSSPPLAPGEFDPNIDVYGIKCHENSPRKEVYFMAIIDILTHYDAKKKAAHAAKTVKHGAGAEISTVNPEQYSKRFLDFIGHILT
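PI5P4Kalpha ADP-Glo assay; 5 microM ATP final; 60 min RT reaction; HEPES pH 7.4/EGTA/CHAPS, 5% DMSO; controls lacking substrate or enzyme; luminescent end-point.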
Starred values were filed as active, the others as inactive; ? = inconclusive; · = no result shown; [ ] = another dose, or the depositor's remark. Unless noted, calls come from the whole dose curve; as a rule, active = well fitted curve in the direction sought with a large enough effect; inconclusive = small, poorly fitted or top-dose-only effect, or another doubt; inactive = no such curve, though single readings can be large; an effect the other way counts as inactive or inconclusive.

SMILES	G9a block	BAZ2B block	HP1b binding inh	JMJD2A Tudor inh	PLK1 PBD block	PI5P4Ka inh
CCC(Sc1nc2nccnc2c(=O)n1Cc1ccc(C)cc1)C(=O)NC1CCCCC1 (configuration not stated)	-5%[59 µM]	7%	35%	8%	·	·
COc1ccc(C(=O)Nc2ccccc2C(=O)Nc2ccncc2)cc1	45µM*	?	24%	-14%	1%	1
Cc1cccc2c1c1ccc3c(c1n2C)C(=O)C=CC3=O	2µM*	5µM*	6.3µM*	25µM*	?	-73*
Cc1ccc([N+](=O)[O-])cc1S(=O)(=O)N1CCn2cccc2C1c1ccc(F)c(F)c1 (configuration not stated)	?	?	-12%	?	·	·
Cc1ccc(Nc2nc(N)nc(CN3CCCCCC3)n2)cc1	?	11µM*	28%	50µM*	?	-29
Cc1cc2cc(CNC(=O)Nc3ccccc3)ccc2n1C	32µM*	4%	?	?	-9%	·
O=C(Nc1cc(S(=O)(=O)N2CCOCC2)ccc1N1CCOCC1)c1ccc(S(=O)(=O)N2CCCCC2)cc1	16%	4%	28%	-19%	0%	0
O=C(c1cccs1)N(Cc1cccnc1)c1nc2ccc(F)cc2s1	-13%[59 µM]	-3%	36%	-9%	·	·
Cc1ccc(NC2=C(Cl)C(=O)OC2NC(=O)c2ccccc2)cc1 (configuration not stated)	26%[59 µM]	-5%	15%	-8%[57.1 µM]	-25%	0
CCOC(=O)c1ccc(NC(=O)CSc2nnc(CCc3ccc(C)o3)n2-c2ccccc2)cc1	45µM*	-29%	12%	-17%	-14%	2
CN1CCN(c2ccc(NC(=O)c3ccc(-c4cccc([N+](=O)[O-])c4)o3)cc2)CC1	?	45µM*	?	?	-8%	5
CC1CCc2[nH]c3ccc(C(=O)N(C)CC(=O)Nc4ccccc4Cl)cc3c2C1 (configuration not stated)	50µM*	?	-37%	?	-1%	6
Cc1ccc(CN2CCCNC2=O)cc1	-6%	?	3%	-15%	-3%	·
COc1ccc(-c2c(-c3cc(OC)cc(OC)c3)n(C)c3ccc(Br)cc23)cc1	28%[2.33 µM]	-37%	24%	-26%	-4%	-4
COc1cccc(CNc2nc3cc(-c4cscc4C)sc3c(=O)n2C)c1	·	·	·	·	1%	25
O=C(O)c1cc2ncc(-c3[nH]ncc3[N+](=O)[O-])cn2n1	-47%	-21%	-24%	79µM*	-14%	-56*
O=C(Nc1cccc(S(=O)(=O)N2CCCCC2)c1)c1ccc(OCC2CCCO2)cc1 (configuration not stated)	56µM*	·	23%	-13%	5%	-4
COC(=O)C1=C(NC(=O)C2CCCCC2)CCS1	1.8µM*	?	-3%	?	-2%	17
OCC(O)C(O)C(O)C(O)CO (configuration not stated)	28%[59 µM]	·	·	·	·	·
COc1ccc(NC(=O)CSc2nnc(N)s2)cc1S(=O)(=O)N1CCCCC1	·	·	28%	-11%	-5%	2
Cc1cc(OCC(O)CN2CCc3ccccc3C2)cc(C(C)C)c1 (configuration not stated)	-7%[2.33 µM]	4%	41%	0%	3%	16
Cc1cc(C)c(CN2CCN(C(=O)Cn3cnc4c(NCc5ccccc5)ncnc43)CC2)c(C)c1	·	·	11%	?	-3%	4
Cc1cc(=O)[nH]c(NN=C2C3CC4CC(C3)CC2C4)n1	2.5µM*	8%	43%	?	-4%	-7
O=C(/C=C/c1ccco1)NC(=S)NNC(=O)c1ccco1	11µM*	2%	-4%	-21%	?	·
COc1c(O)ccc(/C=C(\C#N)c2nc3ccccc3[nH]2)c1[N+](=O)[O-]	7.9µM*	40µM*	?	?	-6%	?
Cc1cc(C)cc(NC(=O)Cn2nnc(-c3ccccc3F)n2)c1	3%[59 µM]	-3%	60%	-10%	·	·
CCc1oc(C(=O)OC)cc1CSC(=N)N	50µM*	-6%	12%	-15%	?	-15
